Rows were chosen to be rich in hits. Some 7.3% of all compounds tested hit in one or more screens of this group.
FMDV antiviral: antivirals against foot and mouth disease virus. 1.2% of 410,000 active. AID 1159524. FMDV antiviral cell-based qHTS. Potency, µM (doses to about 57.9 µM), without a hit: top-dose activity change, negative = inhibition, usual class: inhibitors; calls by dose curve; tested in HEK293T cells; note: read-out not given here; potency is the fitted concentration of half-maximal effect; nearly all actives have a fitted effect of over 45% in size
HCV inh: HCV inhibition; 3.4% of 340,000 active; Potency, µM (series often up to 41.8 µM), for inactives: top-dose activity change, negative = inhibition, actives largely listed as inhibitors; Huh7.5.1 HCVcc-Cre infection, luciferase reporter, 44 h; AID 651820; active = well fitted inhibition curve with a large enough effect; inconclusive = small, poorly fitted or top-dose-only effect, or another doubt; inactive = no such curve, though single readings can be large or run the other way; note: potency is the fitted concentration of half-maximal effect
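Seed cells (1,000/well) for 4 h; treat with compound and infect with HCVcc-Cre, moi about 0.5. Incubate 44 h, then detect luciferase activity.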
HCMV antiviral: inhibitors of human cytomegalovirus | AID 1259415 | activity change, negative = inhibition, % at 57.5 µM | HFF cells, HCMV-luciferase reporter, 72 h; hits give low values | 4.5% of 410,000 active; in the data active = activity change below about -60%; inconclusive = no clear call, values can overlap the other calls; inactive = above about -39%
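After 16 h attachment at 37C, HFF cells received test compound and HCMV-luciferase (1 PFU/cell); reporter luminescence read 72 h later, data normalized against buffer-only and known inhibitor Salinomycin.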
VACV Venus inh: vaccinia inhibition (Venus reporter) | Potency, µM (titrated, usually from 36.5 µM), inactives show at the top dose activity change, negative = inhibition, hits mostly inhibitors | Vaccinia virus Venus reporter expression, fluorescence | 0.46% of 330,000 active; calls by dose curve; tested in A549 cells; note: potency is the fitted concentration of half-maximal effect; nearly all actives have a fitted effect of over 30% in size
Vaccinia mCherry: inhibitors of vaccinia virus infection (mCherry reporter signal); Vaccinia virus mCherry reporter infection, fluorescence; Potency, µM (series often up to 36.5 µM), inactives show top-dose activity change, negative = inhibition, hits mostly inhibitors; AID 720579; 0.63% of 310,000 active; calls by dose curve; tested in A549 cells; note: potency is the fitted concentration of half-maximal effect; nearly all actives have a fitted effect of over 35% in size
The depositor's hits bear a star; i = inactive; ? = inconclusive; nt = no result shown; ! = not confirmed by another sample; [ ] = another dose, or the depositor's remark. % is set by controls: 0 for no effect and ±100 for the full control effect.

SMILES | FMDV antiviral | HCV inh | HCMV antiviral | VACV Venus inh | Vaccinia mCherry
Cc1ccc(NS(=O)(=O)c2cc([N+](=O)[O-])ccc2NNC(=S)Nc2cccc(Cl)c2)c(C)c1 | -7.6% | ? | nt | -1.4% | -10.6%
COc1ccc(N(CC(=O)Nc2ccc(S(=O)(=O)N3CCOCC3)cc2)S(=O)(=O)c2ccc(F)cc2)cc1 | 9.5% | 14.1µM* | -5.9 | -21.6% | -28.1%
Cc1ccc2nc(-c3cccc(Br)c3)c(Cc3ccsc3)n2c1 | nt | nt | 41.3 | nt | nt
COc1ccc(Sc2ccc(NC(=O)c3ccccc3Cl)cc2C#N)cc1 | -17.9% | 11.2µM* | -26.1 | -28.9% | nt
CC1CCN(S(=O)(=O)c2ccc3c(c2)oc(=O)n3CC(=O)NCc2ccc(F)cc2)CC1 | -14.8% | nt | -97.0* | ? | -20.6%
COC(=O)/C=C1/SC(=NC(=O)c2ccc(OC)cc2)NC1=O | -9.9% | 6.9% | -15.4 | nt | nt
Cc1cc(C(=O)COC(=O)c2ccc(N)c([N+](=O)[O-])c2)c(C)n1-c1ccc2c(c1)OCO2 | -23.1% | 2µM* | -73.5* | nt | nt
CCOCOCc1cc(OC(C)C)ccc1N1C(=O)C[C@@H](C(=O)OC)[C@H]1c1ccc(OC(C)C)c(OC)c1 | nt | nt | -5.6 | nt | nt
CN1CCN(c2ncc3ncc(=O)n(CCC#N)c3n2)CC1 | -12.4% | nt | nt | nt | nt
COc1ccc(CCNC(=O)Cn2cccc2C(=O)c2ccccc2)c(OC)c1 | 3.9% | ? | -96.2* | nt | nt
Cc1ccc2onc(CC(=O)N3CCN(c4ccc(F)cc4)CC3)c2c1 | -14.7% | nt | -12.9 | -13.7% | -5.1%
Cc1ccc(-n2nc(CO)c(C(=O)NC(C)c3ccccc3)n2)cc1C (configuration not stated) | ? | nt | -63.2* | -22.5% | -10.2%
COc1ccc(CN(C)CC(O)COC(c2ccc(OC)cc2)c2ccc(OC)cc2)cc1 (configuration not stated) | -7.3% | ? | 12.0 | -21.0% | -0.8%
O=[N+]([O-])c1cccc(NC(=S)NCCc2ccccc2)c1 | ? | 12.6µM* | -95.4* | -21.1% | ?
Cc1nc2ccc(NC(=O)c3ccccc3)cc2c(=O)n1Cc1ccc(F)cc1 | 28.2µM* | nt | -73.1* | ? | -16.5%
COc1ccc(-c2nc(Cn3c(SCc4ccc(C)cc4)nc4cccnc43)c(C)o2)cc1OC | -9.2% | nt | -97.8* | -23.8% | -27.5%
Cc1ccccc1C1=NOC2CN(C(=O)/C=C/c3ccccc3)CC12 (configuration not stated) | nt | nt | -11.0 | nt | nt
S=C(NCCc1ccccc1)Nc1ccc(Nc2ccccc2)cc1 | -7.7% | 11.2µM* | -27.4 | -15.7% | -20.5%
S=C(Nc1ccc(Nc2ccccc2)cc1)NC1CCCCCC1 | 28.2µM* | ? | -86.9* | -24.3% | ?
O=C1CCC[C@@H]2CC(N(Cc3cc4ccccc4s3)c3ccccc3)C[C@@H]3CCN1[C@H]23 (some centres not stated) | nt | nt | nt | -10.6% | i
c1csc(-c2noc(CN3CCOCC3)n2)c1 | 21.3% | 5.2% | 23.7 | 7.4% | -3.5%
CCCCCn1c(=O)c(C(=O)Nc2ccccn2)c(O)c2ccccc21 | -17.0% | ? | -97.7* | nt | nt
COc1cc(/C=N/NC(=O)c2ccncc2)ccc1OC(C)=O | -5.2% | 9.2% | -11.2 | nt | nt
Cc1ccc(C2=C(O)c3ccccc3C(=O)C2=O)cc1 | 3.3% | 17.8% | 3.8 | nt | nt
CCOc1ccc(CN(C)CC(O)COC(c2ccc(OC)cc2)c2ccc(OC)cc2)cc1 (configuration not stated) | -7.1% | 11.2µM* | -6.6 | -21.4% | -28.8%
SMILES | FMDV antiviral | HCV inh | HCMV antiviral | VACV Venus inh | Vaccinia mCherry
O=C(NCc1cccc(Cl)c1)C1CCN(C(=O)c2sccc2-n2cccc2)CC1 | -25.8% | nt | -28.3 | -0.7% | -5.3%
Cc1cccc(OCc2nnc(SCC(=O)Nc3ccc(C)cc3C)o2)c1 | 0.9% | nt | 2.1 | 0.8% | -10.8%
CC1(C(=O)O)NCCc2cc(O)c(O)cc21 (configuration not stated) | -13.5% | nt | nt | -9.4% | -11.7%
Cc1cccc(Nc2nc(N)nc(CCl)n2)c1C | 1.0% | -74.8% | -96.5* | ? | ?
Cc1ccc(C)c(N(CC(=O)NC2CCCC2)S(=O)(=O)c2ccccc2)c1 | 24.8% | -2.9% | -1.0 | -8.7% | i
CCOc1ccc(C)cc1S(=O)(=O)n1cnc2ccccc21 | 0.0% | 13.9% | ? | nt | nt
COC(=O)/C=C1/SC(=NC(=O)c2ccc(F)cc2)NC1=O | 39.8µM* | 12.6% | 23.6 | -5.9% | i
Cc1nc(N2CCCC2)c2c(C(=O)Nc3cccc(Cl)c3C)c(C)oc2n1 | -6.7% | nt | -15.6 | -10.5% | i
C/C=C(\C)C(=O)O[C@H](c1cc2ccc(=O)oc2cc1OC)[C@@H](O)C(C)(C)O | -5.0% | 1.5% | -3.4 | -5.1% | -6.8%
